About 79,000 compounds went through this panel and 15% of them were active in at least one assay; those are over-represented in the sample as a whole. Activity calls are given as the source filed them. Rule as the data show it: active = growth inhibition above about 70%; inactive = the rest.
Assays:
[1] = NCI Yeast Anticancer Drug Screen. Data for the rad52 strain (AID 147);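 also: 0% = growth of vehicle-treated control cultures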; settings: S. cerevisiae rad52 mutant growth inhibition, active compounds read high
In short: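 Read-out: growth inhibition versus vehicle-treated controls. Cells were a DNA repair-deficient yeast strain treated with compounds.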

[2] = NCI Yeast Anticancer Drug Screen. Data for the wt1 strain (AID 149);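 also: 0% = growth of vehicle-treated wt1 cultures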; settings: S. cerevisiae wt1 strain (SPY 50644) growth inhibition, active compounds read high
In short: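 wt1 yeast, compound-treated; % growth inhibition vs vehicle control.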

[3] = NCI Yeast Anticancer Drug Screen. Data for the rad50EPP+ strain (AID 151);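 also: 0% = growth of vehicle-treated control cultures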; settings: S. cerevisiae rad50 mutant strain, active compounds read high
In short: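 Growth inhibition read against vehicle controls in rad50EPP+ yeast, a strain altered in DNA damage repair, after compound exposure.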

[4] = NCI Yeast Anticancer Drug Screen. Data for the mgt1 strain (AID 153); settings: S. cerevisiae mgt1 mutant growth inhibition, active compounds read high
In short: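 mgt1 yeast grown with test compound; read-out is growth inhibition versus vehicle-treated cultures.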

[5] = NCI Yeast Anticancer Drug Screen. Data for the rad50 strain (AID 155);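 also: 0% = growth of vehicle-only cultures of the same strain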; settings: S. cerevisiae rad50 strain growth inhibition, active compounds read high
In short: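 Genetically altered yeast (DNA repair pathway); compound treatment; growth inhibition vs vehicle ctrl.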

[6] = NCI Yeast Anticancer Drug Screen. Data for the mec2-1 strain (AID 157); settings: S. cerevisiae mec2-1 strain, active compounds read high
In short: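 Yeast mec2-1 mutant treated with compound. Readout: growth inhibition vs vehicle controls.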

[7] = NCI Yeast Anticancer Drug Screen. Data for the rad14 strain (AID 159);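 also: 0% = growth of vehicle-treated control cultures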; settings: S. cerevisiae rad14 strain growth inhibition, active compounds read high
In short: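 Test compounds were applied to a repair-deficient yeast strain. Its growth was then compared with that of cultures given vehicle alone, and inhibition was expressed relative to those controls.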

[8] = NCI Yeast Anticancer Drug Screen. Data for the sgs1 mgt1 strain (AID 161);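 also: 0% = growth of cultures given vehicle only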; settings: S. cerevisiae sgs1 mgt1 strain, active compounds read high
In short: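 Genetically altered yeast, compound exposure, growth inhibition relative to vehicle.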

[9] = NCI Yeast Anticancer Drug Screen. Data for the CLN2oe strain (AID 163);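 also: 0% = growth of vehicle-only control cultures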; settings: S. cerevisiae CLN2oe strain, active compounds read high
In short: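 Read-out: yeast growth inhibition, expressed relative to vehicle-only controls. The strain bears an engineered cell-cycle alteration.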

[10] = NCI Yeast Anticancer Drug Screen. Data for the cln2 rad14 strain (AID 165);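 also: 0% = growth equal to vehicle treated cultures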; settings: S. cerevisiae cln2 rad14 strain, active compounds read high
In short: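 cln2 rad14 yeast strain; compound exposure; growth inhibition read vs vehicle controls.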

[11] = NCI Yeast Anticancer Drug Screen. Data for the bub3 strain (AID 167); settings: S. cerevisiae bub3 mutant strain, active compounds read high
In short: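 Yeast carrying a defined mutation is treated with each compound, and growth is compared with that of vehicle-exposed cells to give inhibition.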

[12] = NCI Yeast Anticancer Drug Screen. Data for the wt2 strain (AID 169);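 also: 0% = growth of vehicle-treated yeast cultures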; settings: S. cerevisiae wt2 strain growth inhibition, active compounds read high
In short: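 Read-out: growth inhibition versus vehicle-treated control cultures after compound exposure of the yeast strain.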

[13] = NCI Yeast Anticancer Drug Screen. Data for the mlh1 strain (AID 171);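 also: 0% = growth of vehicle-treated control cultures of the same strain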; settings: S. cerevisiae mlh1 strain growth inhibition, active compounds read high
In short: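 Read-out: growth inhibition versus vehicle controls. Strain: engineered yeast with a defined DNA repair or cell cycle defect, compound-treated.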

[14] = NCI Yeast Anticancer Drug Screen. Data for the sgs1 strain (AID 173);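 also: 0% = growth of vehicle-only control cultures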; settings: S. cerevisiae sgs1 mutant, active compounds read high
In short: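 Read-out: yeast growth inhibition relative to vehicle controls, following compound exposure of a strain with a defined DNA repair/cell cycle alteration.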

[15] = NCI Yeast Anticancer Drug Screen. Data for the mlh1 rad18 strain (AID 175); settings: S. cerevisiae mlh1 rad18 strain growth inhibition, active compounds read high
In short: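 Yeast w/ defined DNA-repair lesions; compound exposure; growth vs vehicle controls → % inhibition.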

[16] = NCI Yeast Anticancer Drug Screen. Data for the rad18 strain (AID 177); settings: S. cerevisiae rad18 mutant growth inhibition, active compounds read high
In short: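 Readout: growth inhibition vs vehicle controls. Cells: genetically altered yeast strain, DNA repair defect.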

[17] = at 5.0 µM (retest, dose inferred, filed as 0.5)
[18] = at 50.0 µM (retest, dose inferred, filed as 5.0)

Measured: growth inhibition

CNCC(C)CNC
inactive: [1]; at 1.2 µM -40% | [1]; at 3.7 µM -51% | [1]; at 11.0 µM -46% | [1]; at 33.0 µM -50% | [1]; at 100.0 µM -52% | [2]; at 1.2 µM -25% | [2]; at 3.7 µM -14% | [2]; at 11.0 µM -5% | [2]; at 33.0 µM -8% | [2]; at 100.0 µM -21% | [3]; at 1.2 µM -14% | [3]; at 3.7 µM -29% | [3]; at 11.0 µM -23% | [3]; at 33.0 µM -2% | [3]; at 100.0 µM -19% | [4]; at 1.2 µM 9% | [4]; at 3.7 µM 17% | [4]; at 11.0 µM 25% | [4]; at 33.0 µM 4% | [4]; at 100.0 µM 5% | [5]; at 1.2 µM 4% | [5]; at 3.7 µM -14% | [5]; [17] -6% | [5]; at 11.0 µM -28% | [5]; at 33.0 µM -27% | [5]; [18] 22% | [5]; at 100.0 µM -23% | [6]; at 1.2 µM -12% | [6]; at 3.7 µM -15% | [6]; [17] 10% | [6]; at 11.0 µM -19% | [6]; at 33.0 µM -27% | [6]; [18] 39% | [6]; at 50.0 µM 42.5% | [6]; at 100.0 µM -26% | [7]; at 1.2 µM -18% | [7]; at 3.7 µM -15% | [7]; at 11.0 µM -13% | [7]; at 33.0 µM -12% | [7]; at 100.0 µM -18% | [8]; [17] 2% | [8]; [18] 25% | [8]; at 50.0 µM 23.3% | [9]; at 1.2 µM 15% | [9]; at 3.7 µM 6% | [9]; at 11.0 µM -1% | [9]; at 33.0 µM -7% | [9]; at 100.0 µM -12% | [10]; [17] 20% | [10]; [18] 63% | [10]; at 50.0 µM 66.2% | [11]; at 1.2 µM -11% | [11]; at 3.7 µM 1% | [11]; [17] -9% | [11]; at 11.0 µM -8% | [11]; at 33.0 µM -33% | [11]; [18] 69% | [11]; at 50.0 µM -2.65% | [11]; at 100.0 µM -50% | [12]; at 1.2 µM -30% | [12]; at 3.7 µM -30% | [12]; at 11.0 µM -28% | [12]; at 33.0 µM -37% | [12]; at 100.0 µM -41% | [13]; at 1.2 µM 12% | [13]; at 3.7 µM 8% | [13]; at 11.0 µM 5% | [13]; at 33.0 µM 6% | [13]; at 100.0 µM -30% | [14]; at 1.2 µM -28% | [14]; at 3.7 µM -6% | [14]; at 11.0 µM -22% | [14]; at 33.0 µM -23% | [14]; at 100.0 µM -22% | [15]; [17] -6% | [16]; at 1.2 µM -16% | [16]; at 3.7 µM -25% | [16]; at 11.0 µM -21% | [16]; at 33.0 µM -21% | [16]; at 100.0 µM -31%
active: [5]; at 50.0 µM 73.8% | [15]; [18] 84% | [15]; at 50.0 µM 71.8%

Cc1cccc2c(Cl)c3cccc(C)c3nc12
active: [5]; [18] 75% | [5]; at 50.0 µM 75%
inactive: [1]; at 1.2 µM 1% | [1]; at 3.7 µM -1% | [1]; at 11.0 µM 8% | [1]; at 33.0 µM 42% | [1]; at 100.0 µM 65% | [2]; at 1.2 µM -2% | [2]; at 3.7 µM -3% | [2]; at 11.0 µM -1% | [2]; at 33.0 µM -1% | [2]; at 100.0 µM 2% | [3]; at 1.2 µM 2% | [3]; at 3.7 µM 5% | [3]; at 11.0 µM 26% | [3]; at 33.0 µM 64% | [3]; at 100.0 µM 61% | [4]; at 1.2 µM -4% | [4]; at 3.7 µM 1% | [4]; at 11.0 µM -7% | [4]; at 33.0 µM 0% | [4]; at 100.0 µM -10% | [5]; at 1.2 µM 1% | [5]; at 3.7 µM 10% | [5]; [17] 13% | [5]; at 11.0 µM 21% | [5]; at 33.0 µM 44% | [5]; at 100.0 µM 62% | [6]; at 1.2 µM -10% | [6]; at 3.7 µM -13% | [6]; [17] 7% | [6]; at 11.0 µM -10% | [6]; at 33.0 µM 1% | [6]; [18] 25% | [6]; at 50.0 µM -15.9% | [6]; at 100.0 µM 6% | [7]; at 1.2 µM -2% | [7]; at 3.7 µM 11% | [7]; at 11.0 µM 4% | [7]; at 33.0 µM 13% | [7]; at 100.0 µM 12% | [8]; [17] -6% | [8]; [18] 58% | [8]; at 50.0 µM -15.8% | [9]; at 1.2 µM -5% | [9]; at 3.7 µM -5% | [9]; at 11.0 µM -7% | [9]; at 33.0 µM -7% | [9]; at 100.0 µM -3% | [10]; [17] -33% | [10]; [18] 10% | [10]; at 50.0 µM 1.65% | [11]; at 1.2 µM -8% | [11]; at 3.7 µM 6% | [11]; [17] 0% | [11]; at 11.0 µM 2% | [11]; at 33.0 µM 1% | [11]; [18] 18% | [11]; at 50.0 µM -28.9% | [11]; at 100.0 µM -17% | [12]; at 1.2 µM -4% | [12]; at 3.7 µM -3% | [12]; at 11.0 µM -2% | [12]; at 33.0 µM 3% | [12]; at 100.0 µM 5% | [13]; at 1.2 µM -3% | [13]; at 3.7 µM -2% | [13]; at 11.0 µM 3% | [13]; at 33.0 µM 12% | [13]; at 100.0 µM 12% | [14]; at 1.2 µM -3% | [14]; at 3.7 µM -5% | [14]; at 11.0 µM -4% | [14]; at 33.0 µM 2% | [14]; at 100.0 µM 2% | [15]; [17] -16% | [15]; [18] 49% | [15]; at 50.0 µM 10.1% | [16]; at 1.2 µM -3% | [16]; at 3.7 µM -3% | [16]; at 11.0 µM -1% | [16]; at 33.0 µM 6% | [16]; at 100.0 µM 14%

— PubChem BioAssay (NCI)
